Reference: PubChem BioAssay
Unmarked numbers belong to inactive results. The list shows a part of the results. The source made the active and inactive calls.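 Rule for the calls, unless noted: active = mean inhibition of the triplicate above the hit cutoff set for the earlier primary screen (cut at about 25% in these data); inactive = the rest.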

How the values were obtained:
[1] = target: Insulin-degrading enzyme (Homo sapiens) (UniProt P14735); assay: human IDE inhibitors in live cells, confirmation, fluorescence polarization, HEK cells, FAbetaB substrate (AID 435028;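 active = mean inhibition across triplicate wells above the cutoff set by the earlier primary insulin-degrading enzyme screen, cut at about 16% in these data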;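 note: 0% = DMSO wells and 100% = 60 µM reference IDE inhibitor Ii1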); details: FAbetaB cleavage, at 5.59 µM, hits give high values
[2] = cytotoxicity in HEK cells, cytotoxicity control for IDE inhibitor project, cell-based, luminescence (AID 449730; in the data active = inhibition above about 22%;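 note: 0% = vehicle wells and 100% = reference cytotoxic drug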); details: HEK293 cytotoxicity, ATP luminescence; at 5.59 µM; hits give high values
[3] = target: Platelet-activating factor acetylhydrolase IB subunit alpha1 (Homo sapiens) (UniProt Q15102); assay: PAFAH1B3 enzyme inhibitors, confirmation, biochemical, fluorescence polarization, human (AID 493032;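 active = average inhibition over triplicate runs above the hit cutoff set in the earlier primary screen, cut at about 25% in these data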;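 note: 0% = enzyme with DMSO and 100% = wells lacking PAFAH1B3 protein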); details: recombinant PAFAH1B3, FP-Rh activity-based probe, at 3.39 µM, hits give high values
[4] = target: Toll-like receptor 9 (Homo sapiens) (UniProt Q9NR96); assay: TLR9-MyD88 association inhibitors, retest, confirmation, cell-based, CHO, BLA complementation, fluorescence, triplicate (AID 540250;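 active = mean inhibition across three repeats above about 21% taken from the earlier screen, limit read from the data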;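 note: blue over green emission ratio reports constitutive TLR9 MyD88 association via BLA complementation; 0% = DMSO vehicle wells and 100% = clavulanate BLA inhibitor wells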); details: CCF4 FRET ratio, at 4.98 µM, hits give high values
[5] = beta-lactamase reporter inhibitors in CHO cells, artefact control for TLR9-MyD88 binding inhibitor project, cell-based, fluorescence (AID 540251;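 active = mean inhibition above a 50% cutoff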;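 note: counterscreen of TLR9-MyD88 hits on CMV-driven BLA in CHO-K1 cells; 0% = DMSO alone and 100% = clavulanate blocking BLA; higher means less blue over green ratio so more BLA blockade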); details: CHO-BLA cells, CCF4 FRET ratio, at 4.98 µM, hits give high values
[6] = CHO cell viability loss – luminescence, single concentration, cytotoxicity control for TLR9-MyD88 binding inhibitor project (AID 588336; in the data active = inhibition above about 11%); details: TLR9-MyD88 CHO cells cytotoxicity, at 4.98 µM, hits give high values
[7] = target: Receptor-interacting serine/threonine-protein kinase 2 (Homo sapiens) (UniProt O43353); assay: NOD2-RIPK2 binding disruptors, retest, confirmation, fluorescence, CHO cells, BLA complementation, triplicate (AID 624370;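 active = mean inhibition across replicates above a set limit taken from the earlier primary screen, cut at about 21% in these data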;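 note: 0% = DMSO-only wells and the high end = clavulanate BLA-blocked wells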); details: CCF4 FRET, at 4.98 µM, hits give high values
[8] = beta-lactamase reporter inhibitors in CHO cells, confirmation, artefact control for NOD2-RIPK2 interaction inhibitor project, cell-based, CHO-K1 CMV-bla, CCF4 FRET, fluorescence (AID 624371;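 active = mean inhibition above the low-control mean inhibition plus three low-control SD, cut at about 11% in these data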;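 note: 0% = DMSO only wells and 100% = clavulanate high control wells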); details: CCF4 FRET ratio, counterscreen, at 4.98 µM, hits give high values
[9] = target: Platelet-activating factor acetylhydrolase (Homo sapiens) (UniProt Q13093); assay: pPAFAH (PLA2G7) enzyme inhibitors, confirmation, biochemical, fluorescence polarization, human (AID 463230); details: recombinant pPAFAH, FP-Rh probe fluorescence polarization; at 3.39 µM; hits give high values;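 note: 0% = enzyme with DMSO and 100% = wells lacking pPAFAH enzyme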
[10] = target: Protein-arginine deiminase type-4 (Homo sapiens) (UniProt Q9UM07); assay: human PAD4 inhibitors, confirmation, biochemical, fluorescence polarization (AID 488796;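 active = mean inhibition across replicates above the hit cutoff set by the earlier primary screen, cut at about 15% in these data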;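 note: inhibitors block active-site labeling by the probe so polarization falls; 0% = PAD4 with probe and DMSO and 100% = probe without PAD4 enzyme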); details: recombinant PAD4, RCA probe fluorescence polarization; at 6.36 µM; hits give high values
[11] = target: Nuclear receptor coactivator 3 (Homo sapiens) (UniProt Q9Y6Q9); assay: SRC3 coactivator transcriptional activity inhibitors, confirmation, cell-based, luminescence, quadruplicate (AID 588792;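 active = mean inhibition over 43.08%, the solvent-only control mean plus 3 SD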;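 note: 0% = DMSO treated cells and 100% = gossypol at 36 µM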); details: HEK293 GAL4-SRC3 luciferase reporter, at 3.6 µM, hits give high values
[12] = system: transactivating tegument protein VP16 (Human herpesvirus 1), Gal4-VP16 luciferase reporter; assay: VP16 transactivation inhibitors, counter-screen for SRC3 inhibitor project, cell-based, luminescence, high throughput (AID 588794; in the data active = inhibition above about 30%); details: mammalian cells, VP16-driven luciferase reporter luminescence; at 3.6 µM; hits give high values
[13] = system: transactivating tegument protein VP16 (Human herpesvirus 1); assay: VP16 transactivation reporter inhibitors, counter-screen for SRC2 inhibitor project, cell-based, luminescence, single concentration (AID 652007; in the data active = inhibition above about 36%); details: cell-based VP16 transactivation luciferase reporter, at 8.9 µM, hits give high values
[14] = target: Nuclear receptor coactivator 2 (Homo sapiens) (UniProt Q15596); assay: SRC2 coactivator transcriptional activity inhibitors, confirmation, cell-based, luminescence, HEK293, triplicate (AID 652008;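 active = mean inhibition above 46.5%, the solvent-only control mean plus 3 SD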;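 note: 0% = DMSO-treated cells and 100% = Gossypol at 36 µM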); details: HEK293 GAL4-SRC2 luciferase reporter, at 8.9 µM, hits give high values
[15] = Gal4-VP16 luciferase reporter inhibitors, counter-screen for COUP-TFII antagonist project, cell-based, luminescence, HEK293 (AID 687007; in the data active = inhibition above about 13%); details: at 8.5 µM, hits give high values
[16] = target: COUP transcription factor 2 (Homo sapiens) (UniProt P24468); assay: NR2F2 transcriptional activity inhibitors, confirmation, cell-based, luciferase reporter, HEK293, triplicate (AID 687008;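 active = mean inhibition over three repeats above a set limit taken from the earlier primary screen, cut at about 38% in these data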;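 note: 100% = cells given the luciferase reporter alone without the COUP-TF2 vector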); details: HEK293 NGFI-A luciferase reporter, luminescence; at 8.5 µM; hits give high values
[17] = target: Serine protease HTRA1 (Homo sapiens) (UniProt Q92743); assay: HTRA1 protease inhibitors, retest, confirmation, biochemical, fluorescence polarization (AID 540248;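 active = mean inhibition over three repeats above a set limit taken from the earlier primary screen, cut at about 37% in these data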;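 note: 0% = HTRA1 with DMSO and 100% = wells lacking HTRA1; inhibitors block probe binding so polarization drops and inhibition rises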); details: recombinant HTRA1, FP-rhodamine activity-based probe, at 5.96 µM, hits give high values
[18] = system: DAF-12 nuclear receptor (Heterodera glycines), GAL4-LBD fusion; assay: H. glycines DAF-12 receptor agonists, confirmation, cell-based, luminescence, HEK293, GAL4-LBD fusion (AID 743050;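 active = mean activation over triplicate wells above the hit cutoff derived from the earlier primary screen, cut at about 11% in these data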;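 note: 0% = DMSO low control and 100% = 2 mM sodium butyrate high control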); details: HEK293 GAL4-hgDAF12 luciferase reporter, agonist mode; at 6.8 µM; hits give high values; percent of butyrate response
[19] = target: Oxysterols receptor LXR-beta (Homo sapiens) (UniProt P55055); assay: LXR agonists, Gal4 luciferase reporter, confirmation, counter-screen for hgDAF-12 agonist project, cell-based, luminescence, HEK293, H. glycines campaign (AID 743051;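 active = mean activation of the triplicate above a set limit carried over from the primary screen, none filed active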); details: 24 h, at 6.8 µM, hits give high values
Chain of Oxysterols receptor LXR-beta (Homo sapiens) (P55055 whole entry, looked up, the tested form may be a part): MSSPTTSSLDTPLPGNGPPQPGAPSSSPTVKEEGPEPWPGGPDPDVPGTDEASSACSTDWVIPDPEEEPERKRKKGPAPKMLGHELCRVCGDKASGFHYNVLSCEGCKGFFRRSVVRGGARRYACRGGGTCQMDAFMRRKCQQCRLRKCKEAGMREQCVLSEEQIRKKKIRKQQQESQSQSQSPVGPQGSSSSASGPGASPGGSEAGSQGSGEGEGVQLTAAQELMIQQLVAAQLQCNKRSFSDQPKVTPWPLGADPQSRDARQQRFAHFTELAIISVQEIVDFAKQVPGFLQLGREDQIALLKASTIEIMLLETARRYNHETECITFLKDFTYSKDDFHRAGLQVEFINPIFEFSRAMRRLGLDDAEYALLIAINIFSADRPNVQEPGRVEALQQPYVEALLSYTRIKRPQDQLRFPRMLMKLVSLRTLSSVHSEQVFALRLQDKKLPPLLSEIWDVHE

Chain of Receptor-interacting serine/threonine-protein kinase 2 (Homo sapiens) (O43353 whole entry, looked up): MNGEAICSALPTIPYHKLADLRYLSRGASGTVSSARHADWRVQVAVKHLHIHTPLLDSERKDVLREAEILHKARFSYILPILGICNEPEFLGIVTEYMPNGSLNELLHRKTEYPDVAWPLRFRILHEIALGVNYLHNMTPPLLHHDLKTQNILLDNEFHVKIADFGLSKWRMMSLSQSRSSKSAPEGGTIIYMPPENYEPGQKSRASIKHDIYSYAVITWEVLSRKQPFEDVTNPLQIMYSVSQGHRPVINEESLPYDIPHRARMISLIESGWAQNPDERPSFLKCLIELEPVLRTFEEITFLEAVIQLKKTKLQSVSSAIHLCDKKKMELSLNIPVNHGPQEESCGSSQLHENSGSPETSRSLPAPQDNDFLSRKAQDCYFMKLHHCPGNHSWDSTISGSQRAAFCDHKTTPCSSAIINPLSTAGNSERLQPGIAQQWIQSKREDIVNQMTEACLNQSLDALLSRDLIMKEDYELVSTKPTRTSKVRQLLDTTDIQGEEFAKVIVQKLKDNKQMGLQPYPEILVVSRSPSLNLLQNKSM
Chain of Platelet-activating factor acetylhydrolase (Homo sapiens) (Q13093 whole entry, looked up): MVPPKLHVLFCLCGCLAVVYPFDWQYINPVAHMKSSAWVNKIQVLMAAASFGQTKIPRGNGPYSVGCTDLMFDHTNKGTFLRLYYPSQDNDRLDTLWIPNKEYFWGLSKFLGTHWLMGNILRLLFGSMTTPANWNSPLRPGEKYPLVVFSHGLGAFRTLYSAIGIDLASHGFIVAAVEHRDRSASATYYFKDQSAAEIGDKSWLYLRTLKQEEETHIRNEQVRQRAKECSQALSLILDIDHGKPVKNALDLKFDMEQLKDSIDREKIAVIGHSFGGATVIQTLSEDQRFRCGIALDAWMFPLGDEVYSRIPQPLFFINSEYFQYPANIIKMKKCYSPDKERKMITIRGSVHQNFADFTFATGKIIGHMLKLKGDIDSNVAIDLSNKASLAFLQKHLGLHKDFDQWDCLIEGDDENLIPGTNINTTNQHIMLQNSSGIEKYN
Chain of Insulin-degrading enzyme (Homo sapiens) (P14735 whole entry, looked up): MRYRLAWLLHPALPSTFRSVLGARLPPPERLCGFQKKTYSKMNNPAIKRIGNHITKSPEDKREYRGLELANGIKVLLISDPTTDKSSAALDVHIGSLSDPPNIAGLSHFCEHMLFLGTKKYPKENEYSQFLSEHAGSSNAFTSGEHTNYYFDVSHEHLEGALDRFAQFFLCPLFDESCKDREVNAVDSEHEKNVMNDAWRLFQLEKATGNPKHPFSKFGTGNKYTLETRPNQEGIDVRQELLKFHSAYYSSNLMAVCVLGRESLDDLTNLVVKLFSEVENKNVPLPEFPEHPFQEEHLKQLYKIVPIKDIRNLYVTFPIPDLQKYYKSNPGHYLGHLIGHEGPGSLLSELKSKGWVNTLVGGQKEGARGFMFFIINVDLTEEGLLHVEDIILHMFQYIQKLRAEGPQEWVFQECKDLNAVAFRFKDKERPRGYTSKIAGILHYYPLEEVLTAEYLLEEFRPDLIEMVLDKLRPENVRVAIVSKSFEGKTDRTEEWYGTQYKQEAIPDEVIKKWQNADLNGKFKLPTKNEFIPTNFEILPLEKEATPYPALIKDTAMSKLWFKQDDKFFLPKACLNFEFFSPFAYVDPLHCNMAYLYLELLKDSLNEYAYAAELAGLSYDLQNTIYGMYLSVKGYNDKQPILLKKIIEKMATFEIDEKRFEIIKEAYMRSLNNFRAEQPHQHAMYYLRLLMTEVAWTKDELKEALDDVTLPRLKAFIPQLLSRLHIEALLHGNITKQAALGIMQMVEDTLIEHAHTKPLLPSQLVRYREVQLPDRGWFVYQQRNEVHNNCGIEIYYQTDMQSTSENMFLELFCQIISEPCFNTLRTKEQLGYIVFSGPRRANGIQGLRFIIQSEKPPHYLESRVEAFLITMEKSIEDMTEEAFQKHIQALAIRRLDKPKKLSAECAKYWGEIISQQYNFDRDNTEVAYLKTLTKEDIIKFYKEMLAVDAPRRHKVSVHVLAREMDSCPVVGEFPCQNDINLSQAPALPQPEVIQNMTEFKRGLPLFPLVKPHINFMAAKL
Chain of Toll-like receptor 9 (Homo sapiens) (Q9NR96 whole entry, looked up): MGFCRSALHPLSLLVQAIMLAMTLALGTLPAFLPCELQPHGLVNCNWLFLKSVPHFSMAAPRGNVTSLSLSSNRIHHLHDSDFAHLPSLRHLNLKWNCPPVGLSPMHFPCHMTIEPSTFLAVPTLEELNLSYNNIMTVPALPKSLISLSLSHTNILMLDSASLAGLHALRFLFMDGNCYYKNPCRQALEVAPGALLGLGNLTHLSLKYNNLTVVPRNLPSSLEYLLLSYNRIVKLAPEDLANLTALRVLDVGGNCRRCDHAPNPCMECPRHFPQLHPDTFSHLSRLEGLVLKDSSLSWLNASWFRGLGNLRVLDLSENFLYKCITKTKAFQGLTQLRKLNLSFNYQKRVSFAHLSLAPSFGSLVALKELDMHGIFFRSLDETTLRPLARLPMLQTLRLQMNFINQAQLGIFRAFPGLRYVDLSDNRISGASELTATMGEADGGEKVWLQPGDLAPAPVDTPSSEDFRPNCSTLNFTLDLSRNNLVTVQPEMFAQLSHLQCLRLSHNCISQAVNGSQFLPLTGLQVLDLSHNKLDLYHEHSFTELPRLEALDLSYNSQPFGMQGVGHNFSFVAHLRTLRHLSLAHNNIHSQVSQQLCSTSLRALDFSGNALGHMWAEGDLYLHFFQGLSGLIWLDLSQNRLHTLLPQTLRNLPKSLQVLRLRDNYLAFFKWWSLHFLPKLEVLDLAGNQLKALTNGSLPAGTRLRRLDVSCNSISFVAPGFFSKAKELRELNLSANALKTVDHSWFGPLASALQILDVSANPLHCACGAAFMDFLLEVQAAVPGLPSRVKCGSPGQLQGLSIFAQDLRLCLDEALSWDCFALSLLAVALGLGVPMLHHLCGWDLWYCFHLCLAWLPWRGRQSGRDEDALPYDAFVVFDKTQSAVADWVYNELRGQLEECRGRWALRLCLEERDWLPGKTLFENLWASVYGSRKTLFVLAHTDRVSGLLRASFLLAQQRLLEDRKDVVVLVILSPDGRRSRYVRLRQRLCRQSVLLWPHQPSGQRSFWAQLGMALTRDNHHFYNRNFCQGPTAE
Chain of Protein-arginine deiminase type-4 (Homo sapiens) (Q9UM07 whole entry, looked up): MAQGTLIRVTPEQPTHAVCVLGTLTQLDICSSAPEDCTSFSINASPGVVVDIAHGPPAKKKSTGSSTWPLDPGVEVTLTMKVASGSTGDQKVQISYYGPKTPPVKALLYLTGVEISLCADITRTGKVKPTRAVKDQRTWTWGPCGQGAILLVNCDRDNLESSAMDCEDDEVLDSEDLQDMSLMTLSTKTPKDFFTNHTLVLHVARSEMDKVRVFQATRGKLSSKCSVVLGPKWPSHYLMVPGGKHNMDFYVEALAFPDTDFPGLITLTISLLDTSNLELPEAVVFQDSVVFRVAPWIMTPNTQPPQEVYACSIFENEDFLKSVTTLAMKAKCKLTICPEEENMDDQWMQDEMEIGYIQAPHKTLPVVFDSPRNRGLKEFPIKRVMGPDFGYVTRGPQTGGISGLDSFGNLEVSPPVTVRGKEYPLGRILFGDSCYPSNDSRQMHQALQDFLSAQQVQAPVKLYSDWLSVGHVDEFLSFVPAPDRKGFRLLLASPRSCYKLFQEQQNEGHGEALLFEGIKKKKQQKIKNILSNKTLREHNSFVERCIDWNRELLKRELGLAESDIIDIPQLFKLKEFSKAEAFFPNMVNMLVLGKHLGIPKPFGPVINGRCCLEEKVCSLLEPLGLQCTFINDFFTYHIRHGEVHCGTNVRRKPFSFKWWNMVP
Chain of COUP transcription factor 2 (Homo sapiens) (P24468 whole entry, looked up): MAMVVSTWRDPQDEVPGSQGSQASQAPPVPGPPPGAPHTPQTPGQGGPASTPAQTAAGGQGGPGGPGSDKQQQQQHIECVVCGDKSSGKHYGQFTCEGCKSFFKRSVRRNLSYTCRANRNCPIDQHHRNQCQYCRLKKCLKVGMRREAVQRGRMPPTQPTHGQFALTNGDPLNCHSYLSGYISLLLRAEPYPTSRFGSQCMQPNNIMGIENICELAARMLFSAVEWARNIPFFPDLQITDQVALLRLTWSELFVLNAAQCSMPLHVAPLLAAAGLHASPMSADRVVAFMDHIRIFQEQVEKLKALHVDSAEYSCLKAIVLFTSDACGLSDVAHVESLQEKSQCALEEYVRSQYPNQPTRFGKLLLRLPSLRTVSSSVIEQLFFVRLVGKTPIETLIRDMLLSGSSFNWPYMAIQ
Chain of Platelet-activating factor acetylhydrolase IB subunit alpha1 (Homo sapiens) (Q15102 whole entry, looked up): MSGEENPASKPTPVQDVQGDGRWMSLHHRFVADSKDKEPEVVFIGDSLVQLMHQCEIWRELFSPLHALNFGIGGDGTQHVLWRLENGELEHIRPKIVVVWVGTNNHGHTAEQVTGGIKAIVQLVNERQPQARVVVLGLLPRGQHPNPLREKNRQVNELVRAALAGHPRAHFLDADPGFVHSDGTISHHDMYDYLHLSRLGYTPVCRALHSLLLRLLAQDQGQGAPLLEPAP

For `O=C(/C=C(O)/C=C/c1ccc(O)cc1)/C=C/c1ccc(O)cc1`, the inhibition [1] was 50% (active), the inhibition [2] was 7.11% and the inhibition [3] was 31.6% (active). The inhibition [4] was 39.7% (active), the inhibition [5] was 42.9% and the inhibition [6] was 6.33%. The inhibition [7] was 64.2% (active) and the inhibition [8] was 65.5% (active).
With `Oc1c(Br)cc(/C=N/NC(=S)NCC2CCCO2)cc1Br` (stereo not drawn) the inhibition [9] was 36.3% (active).
`COCC(C)NC(=O)c1ccc(-n2nc(C(F)(F)F)cc2-c2cccs2)cc1` (stereo not drawn) showed an inhibition [9] of 23.6%.
For `COc1cccc(/C=N/NC(=O)c2[nH]nc3c2CCc2ccccc2-3)c1O`, the inhibition [9] was 38.9% (active).
With `Nc1c(C(=O)c2cccs2)sc2nsc(SCCN3CCCCC3)c12` the inhibition [1] was 54.9% (active), the inhibition [2] was 18.4% and the inhibition [4] was 31.7% (active). The inhibition [5] was 27.5%, the inhibition [6] was 10.9% (active) and the inhibition [7] was 19.8%. For the same compound, the inhibition [8] was 36.9% (active).
For `O=C(CCC1CCCCC1)Nc1cc(C(F)(F)F)ccc1N1CCOCC1`, the inhibition [9] was 6.87%.
For `COC(=O)c1ccc(C(NC(=O)OCc2ccccc2)/C(C)=C/[C@@H](C)C(=O)NCc2ccc(OC)c(OC)c2)cc1` (stereo partly drawn), the inhibition [9] was 36% (active).
For `OC(CNCC1CCCO1)Cn1c2ccc(Br)cc2c2cc(Br)ccc21` (stereo not drawn), the inhibition [9] was 37.2% (active).
`Cc1ccc(-c2noc(CSc3nnc(-c4ccncc4)n3-c3ccc(F)cc3)n2)cc1` gave an inhibition [9] of 1.52%.
`CC(=O)N1CCN(C(=O)c2cc(-c3ccc(C)o3)nc3ccccc23)CC1` showed an inhibition [9] of 5.07%.
For `COc1cccc(CNC(=O)CCC2CCCN(C(=O)c3ccc(F)c(Cl)c3)C2)c1` (stereo not drawn), the inhibition [9] was 17.2%.
With `COC(=O)c1cc(S(=O)(=O)Nc2ccc(C)c(F)c2)c[nH]1` the inhibition [9] was 24.1%.
For `Oc1ccc(N=Nc2nccs2)c(O)c1`, the inhibition [9] was 5.09%.
`Cc1ccccc1-n1c(SCC(=O)Nc2cccc3ccccc23)nc(O)cc1=O` gave an inhibition [9] of 4.9%.
For `COc1ccc(C(=O)Nc2nc(-c3ccc(S(=O)(=O)N4CCOCC4)cc3)cs2)cc1`, the inhibition [1] was 3.32%, the inhibition [2] was 68.2% (active) and the inhibition [10] was 18.9% (active). It also gave an inhibition [11] of -12.4%, an inhibition [12] of -5.9% and an inhibition [13] of 16.2%. The inhibition [14] was 21.5%, the inhibition [15] was -11.1% and the inhibition [16] was 40.2% (active).
With `COc1cc(/C=C(\C#N)c2nc3c(s2)CC(C)CC3)ccc1O` (stereo not drawn) the inhibition [1] was 161% (active), the inhibition [2] was 11.3% and the inhibition [4] was 7.82%. The inhibition [5] was 17%, the inhibition [6] was 0.65% and the inhibition [7] was 29.5% (active). For the same compound, the inhibition [8] was 39.6% (active).
With `Cc1cc(C(=O)CSc2nc(N)cc(=O)[nH]2)c(C)n1CCc1ccc(Cl)cc1` the inhibition [9] was 74.3% (active) and the inhibition [10] was 13.4%.
In the case of `Cc1ccc(-n2c(C)cc(/C=C(\C#N)C(=O)NCC3CCCO3)c2C)cc1` (stereo not drawn), the inhibition [9] is reported as 63.7% (active).
With `CC1CCCCC1NC(=O)COC(=O)Cc1ccc(Cl)cc1` (stereo not drawn) the inhibition [9] was 22.3%.
`Cc1cc(Cl)ccc1OCCCC(=O)NCc1ccncc1` gave an inhibition [1] of 7.81% and an inhibition [2] of 14.7%.
`O=C(N/N=C/c1cccnc1)c1cc2ccccc2cc1O` showed an inhibition [9] of 5.94% and an inhibition [17] of 13.8%.
With `COc1ccc(N=C(C)c2sc3ccccc3c2O)cc1` the inhibition [1] was 56.1% (active), the inhibition [2] was 15.2% and the activation [18] was 18.6% (active). The activation [19] was 0.76%.
With `COc1cc(C2CC(=O)N3CN(Cc4ccccc4)CSC3=C2C#N)ccc1OCc1ccccc1` (stereo not drawn) the inhibition [9] was 14.2%.
With `Cc1ccc(S(=O)(=O)NCc2csc(C)n2)c(C)c1` the inhibition [9] was 2.33%.
Work on `CN1/C(=c2/s/c(=C3/C(=O)N(c4ccccc4)NC3=Nc3ccccc3)n(C)c2=O)C(C)(C)c2ccccc21` yielded an inhibition [1] of 8.19% and an inhibition [2] of 11.6%.
`COc1ccc(C(=O)NC(=S)Nc2ccccc2N2CCN(S(C)(=O)=O)CC2)cc1OC` showed an inhibition [9] of -1.51%.
With `Cc1cc(C(=O)CSc2nc(N)cc(=O)[nH]2)c(C)n1-c1cccc(F)c1` the inhibition [9] was 51.8% (active).
Work on `COc1ccc(/C=C/C(=O)c2cc(Br)ccc(=O)c2O)cc1` yielded an inhibition [9] of 20.5%.
`CCCCC(=O)Nc1ccc2c(c1)C(=O)NC2=O` showed an inhibition [9] of 4.81%.
